# Data taken from PubChem BioAssay.
# Unmarked numbers belong to inactive results. The rule behind the calls is not given here. Where a SMILES comes first, the peptide text is derived from it. The star is where a group is joined. Cbz = O=C(OCc1ccccc1)*
# Tested on: Aerobactin synthetase IucA (Klebsiella pneumoniae, hypervirulent)
# Assay: biochemical IucA inhibition screen of LOPAC library by absorbance (AID 1346212);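 note: 100% = no compound wells and 0% = no enzyme wells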
# Details: IucA enzyme assay, absorbance (OD) readout; active compounds read low;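 tested at 8 µM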
row,Compound,remaining activity [%]
1,CCCC[C@@]1(C2CCCC2)Cc2cc(OCC(=O)O)c(Cl)c(Cl)c2C1=O,106
2,COc1ccccc1N1CCN(CCCCNC(=O)c2ccc3ccccc3c2)CC1,118
3,CC(=O)N1CCN(c2ccc(OC[C@H]3CO[C@](Cn4ccnc4)(c4ccc(Cl)cc4Cl)O3)cc2)CC1,121
4,CC1CNCCN1S(=O)(=O)c1cccc2cnccc12 (stereo not given),95.7
5,CC(C)[C@H](NC(=O)OCc1ccccc1)C(=O)N[C@H](C=O)Cc1ccccc1 (Cbz-Val-Phe-aldehyde),106
6,CNC[C@H](O)c1ccc(O)c(O)c1,94.5
7,CCCn1cnc2c1c(=O)n(CCCCC(C)=O)c(=O)n2C,93.8
8,O=C(O)C1(C(=O)O)CCC1.[NH2-].[NH2-].[Pt+2],113
9,CSC(N)=NCCC[C@H](N)C(=O)O,123
10,N[C@@H](Cc1c[nH]c2ccccc12)C(=O)O,91.3
11,CC[C@H](C)C(=O)O[C@H]1CCC=C2C=C[C@H](C)[C@H](CC[C@@H]3C[C@@H](O)CC(=O)O3)[C@H]21,118
12,c1ccc2nc(C3=NCCN3)ccc2c1,121
13,CCCCCCCC/C=C\CCCCCCCC(=O)NCCc1ccc(O)c(O)c1,109
14,CCCc1c(-c2ccc(O)cc2)nn(-c2ccc(O)cc2)c1-c1ccc(O)cc1,102
15,CNC1(C)C2CCC(C2)C1(C)C (stereo not given),96.4
16,N=C(N)c1ccc(N)cc1,112
17,OCc1cc(C(O)CNCCCCCCOCCCCc2ccccc2)ccc1O (stereo not given),122
18,O=C(c1ccc(OCCCc2cnc[nH]2)cc1)C1CC1,100
19,COc1cccc2c1[C@@H]1CN(CCCCn3c(=O)[nH]c4c(sc5ncc(-c6ccccc6)nc54)c3=O)C[C@@H]1CO2,98.2
20,CC#C[C@]1(O)CC[C@H]2[C@@H]3CCC4=CC(=O)CCC4=C3[C@@H](c3ccc(N(C)C)cc3)C[C@@]21C,111

row,Compound,remaining activity [%]
1,c1ccc(CN2CCC3(CCCc4ccccc43)CC2)cc1,103
2,CC(=O)C(C)=O,97
3,COc1[nH]c2ccc(F)cc2c1C(=O)OCC1CCN(CCNS(C)(=O)=O)CC1,124
4,CN(Cc1cnc2nc(N)nc(N)c2n1)c1ccc(C(=O)N[C@@H](CCC(=O)O)C(=O)O)cc1,117
5,O=C(O)/C=C/C(O)c1ccc(Cl)cc1 (stereo not given),120
6,C[C@H](NCCc1ccc(O)cc1)[C@H](O)c1ccc(O)cc1,94.5
7,CN=C(NC#N)Nc1ccc(C2=NNC(=O)CC2C)cc1 (stereo not given),104
8,C=C(C)C1CC=C(C(=O)O)CC1 (stereo not given),82.4
9,N=c1c[n+](N2CCOCC2)[n-]o1,108
10,CCCCCCN(CCCCCC)C(=O)Cc1c(-c2ccc(F)cc2)[nH]c2ccccc12,97.1
11,NCCNS(=O)(=O)c1cccc2c(Cl)cccc12,96.1
12,CNCC[C@@H](Oc1ccc(C(F)(F)F)cc1)c1ccccc1,105
13,O=C[C@H](Cl)[C@@H](O)[C@H](O)[C@H](O)CO,101
14,Cc1cc(NC(=O)Nc2ccc3c(ccn3C)c2)sn1,122
15,CC(COc1ccc(/C=C/c2ccccc2)cc1)[N+](C)(C)C (stereo not given),104
16,C[C@]12CC[C@@H]3c4ccc(O)cc4C[C@@H](CCCCCCCCCS(=O)CCCC(F)(F)C(F)(F)F)[C@H]3[C@@H]1CC[C@@H]2O (stereo not given in full),115
17,Nc1cc(Cl)c(NC2=NCCN2)c(Cl)c1,118
18,Cc1cccc(C)c1OCC(N)C(C)C (stereo not given),97.7
19,C[C@@H](N)C1CCC(C(=O)Nc2ccncc2)CC1 (stereo not given in full),107
20,COC(=O)c1c(C)[nH]c(C)c1C(=O)c1ccccc1Cc1ccccc1,96.6
